Reference: the supplement of paper PMC10037445
The full ranking holds about 2,900 compounds; the median of “NF-kB SEAP reporter activity, fold change vs agonist alone” is about 0.99, and the highest 2% start at about 2.6. Only a selection was taken, and the highest values are over-represented in it overall.

Tests used:
[1] = system: RAW-Dual; assay: NF-kB SEAP reporter activity, fold change vs agonist alone; higher = enhanced NF-kB activity; conditions: library stock concentration (final ~1000-fold dilution): 10 mM, cytotoxicity flag (confluency mask): not cytotoxic
Method in brief: (§1)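 RAW-Dual macrophages (50,000 cells/well in DMEM, 384-well plates) received 50 nL of library stock by pin tool, then a PRR agonist 1 h later, and were kept at 37 °C, 5% CO2. After 20 hours, supernatant was read for IRF by QuantiLuc luminescence and for NF-κB by QuantiBlue absorbance at 620 nm. Reporter activity is fold change over agonist-alone wells. Cytotoxic wells had IncuCyte confluency below 70% of agonist controls in both mask sets.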

[2] = system: RAW-Dual; assay: NF-kB SEAP reporter activity, fold change vs agonist alone; cytotoxicity flag (confluency mask): not cytotoxic; higher = enhanced NF-kB activity
Method in brief: as §1

[3] = agonist: ODN 1826 (TLR9) 0.5 ug/mL
[4] = agonist: Pam2CSK4 (TLR2/6) 0.1 ug/mL
[5] = agonist: Pam3CSK4 (TLR2/1) 0.1 ug/mL

| SMILES | NF-kB SEAP reporter activity ([1]; agonist: Imiquimod (TLR7) […]) | NF-kB SEAP reporter activity ([1]; agonist: MPLA (TLR4) […]) | NF-kB SEAP reporter activity ([2]; agonist: LPS (TLR4) 0.1 ug/mL) | NF-kB SEAP reporter activity [2, 3] | NF-kB SEAP reporter activity [2, 4] | NF-kB SEAP reporter activity [2, 5] |
| --- | --- | --- | --- | --- | --- | --- |
| N#Cc1cccc(-c2c[nH]c3ncnc(N4CCOCC4)c23)c1 (library stock concentration (final ~1000-fold dilution): 10 mM) | – | – | 0.963 | 0.792 | 0.588 | 0.962 |
| Oc1ccc(-c2nc(-c3ccc(F)cc3)c(-c3ccncc3)[nH]2)cc1 (library stock concentration (final ~1000-fold dilution): 10 mM) | – | – | 2.59 | 0.851 | 1.01 | 1.2 |
| CC(Oc1cc(-n2cnc3ccc(CN4CCN(C)CC4)cc32)sc1C(N)=O)c1ccccc1C(F)(F)F (configuration not stated) (library stock concentration (final ~1000-fold dilution): 10 mM) | – | – | 1.15 | 0.967 | 0.97 | 0.799 |
| N#C/C(C(=O)c1ccc(Cl)cc1Cl)=C1\NC(=O)c2ccccc2N1 (library stock concentration (final ~1000-fold dilution): 10 mM) | – | – | 1.13 | 0.982 | 0.65 | 0.693 |
| N#Cc1cccc(-c2c[nH]c3ncnc(N4CCOCC4)c23)c1 | 1.01 | 0.873 | – | – | – | – |
| CCn1c(-c2nonc2N)nc2cnc(Oc3cccc(NC(=O)c4ccc(OCCN5CCOCC5)cc4)c3)cc21.Cl (library stock concentration (final ~1000-fold dilution): 10 mM) | – | – | 1.31 | 0.288 | 1.12 | 1.56 |
| CC1(C)OCCn2c1nc1c(N3CCOCC3)nc(-c3cnc(N)nc3)nc12 | 1.02 | 1.07 | – | – | – | – |
| Oc1cccc(-c2nc(N3CCOCC3)c3oc4ncccc4c3n2)c1 (library stock concentration (final ~1000-fold dilution): 10 mM) | – | – | 4.71 | 0.369 | 0.849 | 1.34 |
| COc1ccc(C[C@@H]2c3cc(Oc4cc(C[C@@H]5c6cc(OC)c(OC)cc6CCN5C)ccc4O)c(OC)cc3CCN2C)cc1 | 0.915 | 1.09 | – | – | – | – |
| CC1OC(OC2C(Oc3cc(O)c4c(c3)OC(c3ccc(O)cc3)CC4=O)OC(CO)C(O)C2O)C(O)C(O)C1O (configuration not stated) (library stock concentration (final ~1000-fold dilution): 10 mM) | – | – | 0.935 | 1.04 | 1.17 | 1.13 |
| Nc1ccc(C(=O)Nc2cccc(-c3nc(N4CCOCC4)c4oc5ncccc5c4n3)c2)cn1 (library stock concentration (final ~1000-fold dilution): 10 mM) | – | – | 2.62 | 0.304 | 0.638 | 0.805 |
| Nc1ccc(-c2cccc(C(=O)Nc3cnc4nc(N5CCOCC5)oc4c3)n2)cn1 | 1.04 | 1.08 | – | – | – | – |
| N#C/C(C(=O)c1ccc(Cl)cc1Cl)=C1\NC(=O)c2ccccc2N1 | 0.86 | 1.11 | – | – | – | – |
| CC1(C)OCCn2c1nc1c(N3CCOCC3)nc(-c3cnc(N)nc3)nc12 (library stock concentration (final ~1000-fold dilution): 10 mM) | – | – | 1.42 | 0.768 | 0.464 | 0.544 |
| Nc1ccc(-c2cccc(C(=O)Nc3cnc4nc(N5CCOCC5)oc4c3)n2)cn1 (library stock concentration (final ~1000-fold dilution): 10 mM) | – | – | 1.43 | 1.01 | 0.911 | 1.33 |
| Cc1csc(-c2nc[nH]c2-c2ccc3ncsc3c2)n1.Cl (library stock concentration (final ~1000-fold dilution): 10 mM) | – | – | 2.26 | 1.18 | 1.24 | 1.47 |
| Nc1ccc(C(=O)Nc2cccc(-c3nc(N4CCOCC4)c4oc5ncccc5c4n3)c2)cn1 | 1.77 | 2.3 | – | – | – | – |
| CC(Oc1cc(-n2cnc3ccc(CN4CCN(C)CC4)cc32)sc1C(N)=O)c1ccccc1C(F)(F)F (configuration not stated) | 0.909 | 0.993 | – | – | – | – |
| Oc1cccc(-c2nc(N3CCOCC3)c3oc4ncccc4c3n2)c1 | 2.46 | 2.44 | – | – | – | – |
| CCn1c(-c2nonc2N)nc2cnc(Oc3cccc(NC(=O)c4ccc(OCCN5CCOCC5)cc4)c3)cc21.Cl | 1.48 | 1.41 | – | – | – | – |
| Cc1csc(-c2nc[nH]c2-c2ccc3ncsc3c2)n1.Cl | 0.927 | 1.34 | – | – | – | – |
| Oc1ccc(-c2nc(-c3ccc(F)cc3)c(-c3ccncc3)[nH]2)cc1 | 1.92 | 1.84 | – | – | – | – |
| COc1ccc(C[C@@H]2c3cc(Oc4cc(C[C@@H]5c6cc(OC)c(OC)cc6CCN5C)ccc4O)c(OC)cc3CCN2C)cc1 (library stock concentration (final ~1000-fold dilution): 10 mM) | – | – | 1.06 | 0.182 | 0.121 | 0.622 |
| CC1OC(OC2C(Oc3cc(O)c4c(c3)OC(c3ccc(O)cc3)CC4=O)OC(CO)C(O)C2O)C(O)C(O)C1O (configuration not stated) | 0.993 | 1.05 | – | – | – | – |
